# From PubChem BioAssay (NCI)
# About 83,000 compounds went through this panel and 20% of them were active in at least one assay; those are over-represented in the sample as a whole.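 Testing used 96-well plates and a 48-hour single-concentration exposure. Example: -40 means 40% of the starting cells died.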 Unmarked numbers belong to inactive results. The source made the active and inactive calls. The calls were made as follows: active = growth percent below 10; inactive = the rest.
# Tested on: HT29 colon
# Assay: NCI-60 one-dose screen, 48 h (100 = growth as untreated, 0 = no growth, -100 = all killed)
# Conditions: 10 µM unless noted
row,Compound,growth
1,CC(C)(C)c1cc(-c2nc3ccc(N4CCN(CCO)CC4)cc3[nH]2)cc(C(C)(C)C)c1O,4.47% (active)
2,Clc1ccc(/C=C/c2nc(N3CCOCC3)c3nc(Cl)c(Cl)cc3n2)cc1,105%
3,CCOC(=O)/C=C\C(=O)NC(N)=O,104%
4,CCC#CC[C@H]1C/C=C2/C(=O)C=C[C@@H]2C/C=C\CCCC(=O)O1,-15.8% (active)
5,O=C(Cc1c(F)cccc1Cl)Nc1ccc(S(=O)(=O)Nc2ncccn2)cc1,120%
6,C=CCc1cc(Cl)cc2c(OC(C)=O)c(C(C)=O)c(-c3ccccc3)nc12,112%
7,Cc1c(C(=O)NCc2ccccc2)[n+](=O)c2cc(F)ccc2n1[O-],94.4%
8,C=CCOc1cccc(/C=C/C(=O)c2sc(Nc3cccnc3)nc2C)c1,16.8%
9,COc1ccc(C(=O)c2cc(OC)c(OC)c(OC)c2)cc1/C=C/C(=O)c1ccc2c(c1)OCO2,-27.2% (active)
10,CCN(CC)S(=O)(=O)c1ccc2[nH]c(=O)cc(C(=O)Nc3ccc(OC)cc3OC)c2c1,126%
11,O=C(Nc1cc(C(F)(F)F)cc(C(F)(F)F)c1)Nc1ccc(OCc2nnc(-c3ccc(Cl)cc3)o2)c(F)c1,10.8%
12,O=C1CCCCN1CCCCC#Cc1ccccc1C#Cc1ccccn1,88.6%
13,COc1ccc2c(c1)C=CC(C#N)N2C(=O)c1ccccc1 (stereo not drawn),5.77% (active)
14,CC1(C)OC2COC3(C(=O)O)OC(C)(C)OC3C2O1 (stereo not drawn),99.8%
15,COc1cc(C2C=C(C)N=C3SC(C)=NN32)cc(OC)c1OC (stereo not drawn),102%
16,O=C(/C=C/CN1CCOCC1)Nc1cc2c(Nc3cccc(Cl)c3F)ncnc2cc1OCCOC(F)F,66.3%
17,Cc1oc2nc[nH]c(=O)c2c1C(=O)/C=C/c1ccc(Cl)cc1,12.9%
18,CCn1cc(C2NC(=O)c3cc(F)ccc3N2)c2cccc(Cl)c21 (stereo not drawn),3.35% (active)
19,CN(C)C/C=C/C(=O)Nc1cc2c(Nc3ccc(F)c(Cl)c3F)ncnc2cc1OCCOC(F)F,2.75% (active)
20,CC(=O)Nc1ccc2c(c1)/C(=C\C=C/c1ccc([N+](C)(C)C)cc1)c1ccccc1-2,59.2%

row,Compound,growth
1,c1ccc([P+](CCC[P+](c2ccccc2)(c2ccccc2)c2ccccc2)(c2ccccc2)c2ccccc2)cc1,66.9%
2,COc1ccc2c(c1)NC(=O)CN2c1nc(C)nc2ccccc12,3.4% (active)
3,CCCCCC/C=C\CCCCCCCCOc1ccc(CCOP(=O)(O)OCC[N+](C)(C)C)cc1,30.2%
4,O=C(Nc1ccc(I)cc1)c1cc([N+](=O)[O-])ccc1O,48.7%
5,NC(=O)c1c(NC(=O)c2ccc3c(c2)OCO3)sc2c1CCC(=O)C2,-45.5% (active)
6,O=C(CNC(=O)c1cccc2ccccc12)Nc1ccccc1Oc1ccccc1,1.97% (active)
7,COC12CC(=O)C(C(C)=O)=C(O)C1(C)c1c(O)c(C)c(O)c(C(C)=O)c1O2 (stereo not drawn),86.5%
8,O=S(=O)(NCCCNc1nccc(-c2c(-c3ccccc3)nc3sccn23)n1)c1ccc(F)cc1,29%
9,CCCCOc1nc2c(C)cccc2cc1C1CNC(=O)c2ccccc2N1 (stereo not drawn),61.4%
10,C=CCN=C1NC(=O)/C(=C/c2cc(C(C)(C)C)c(O)c(C(C)(C)C)c2)S1,26.9%
11,Nc1nc(-c2ccccc2)cs1,100%
12,CC[C@H](C)[C@@H]1NC(=O)[C@H]([C@@H](C)O)NC(=O)C(Cc2ccccc2)NC(=O)[C@@H]2CCCN2C(=O)C(C(C)C)NC(=O)C(Cc2ccccc2)NC(=O)CNC(=O)[C@@H]2CCCN2C1=O (stereo partly drawn),76.2%
13,CCN(CC)CCSc1c2ccc(Cl)cc2nc2ccc(OC)cc12,34.8%
14,Cc1cc2c(C(C)C)c(O)c(O)c(C=NCCCCC(=O)O)c2c(O)c1-c1c(C)cc2c(C(C)C)c(O)c(O)c(C=NCCCCC(=O)O)c2c1O,46.6%
15,COc1ccc(Cn2cc(COc3cc(/C=C/C(=O)c4cc(OC)c(OC)c(OC)c4)ccc3OC)nn2)cc1,13%
16,Cc1ccc(C2=NN(c3ccc(S(=O)(=O)NC(=O)NCc4ccccc4)cc3)C(c3ccc(N(C)C)cc3)C2)c(C)c1 (stereo not drawn),43%
17,c1ccc2c(c1)Oc1ccccc1C2C1c2ccccc2Oc2ccccc21,82.8%
18,COc1ccc(S(=O)(=O)Nc2cc(/C=C\c3cc(OC)c(OC)c(OC)c3)cc(OC)c2OC)cc1OC,13.6%
19,COC1=CC(c2ccc[nH]2)=N/C1=C\c1[nH]c(C)c(CCCn2cc(CCCCCCCCC[C@@H]3Cc4cc(O)ccc4C4CC[C@]5(C)[C@@H](O)CC[C@H]5C43)nn2)c1C (stereo partly drawn),23.6%

# Tested on: SNB-19 CNS
# Assay: as above
# Conditions: 10 µM unless noted
row,Compound,growth
1,CC(C)(C)c1cc(-c2nc3ccc(N4CCN(CCO)CC4)cc3[nH]2)cc(C(C)(C)C)c1O,74%
2,Clc1ccc(/C=C/c2nc(N3CCOCC3)c3nc(Cl)c(Cl)cc3n2)cc1,101%
3,CCOC(=O)/C=C\C(=O)NC(N)=O,106%
4,CCC#CC[C@H]1C/C=C2/C(=O)C=C[C@@H]2C/C=C\CCCC(=O)O1,37.3%
5,O=C(Cc1c(F)cccc1Cl)Nc1ccc(S(=O)(=O)Nc2ncccn2)cc1,96%
6,C=CCc1cc(Cl)cc2c(OC(C)=O)c(C(C)=O)c(-c3ccccc3)nc12,112%
7,Cc1c(C(=O)NCc2ccccc2)[n+](=O)c2cc(F)ccc2n1[O-],108%
8,C=CCOc1cccc(/C=C/C(=O)c2sc(Nc3cccnc3)nc2C)c1,57.7%
9,COc1ccc(C(=O)c2cc(OC)c(OC)c(OC)c2)cc1/C=C/C(=O)c1ccc2c(c1)OCO2,11.8%
10,CCN(CC)S(=O)(=O)c1ccc2[nH]c(=O)cc(C(=O)Nc3ccc(OC)cc3OC)c2c1,104%
11,O=C(Nc1cc(C(F)(F)F)cc(C(F)(F)F)c1)Nc1ccc(OCc2nnc(-c3ccc(Cl)cc3)o2)c(F)c1,23%
12,O=C1CCCCN1CCCCC#Cc1ccccc1C#Cc1ccccn1,108%
13,COc1ccc2c(c1)C=CC(C#N)N2C(=O)c1ccccc1 (stereo not drawn),43.8%
14,CC1(C)OC2COC3(C(=O)O)OC(C)(C)OC3C2O1 (stereo not drawn),92.1%
15,COc1cc(C2C=C(C)N=C3SC(C)=NN32)cc(OC)c1OC (stereo not drawn),100%
16,O=C(/C=C/CN1CCOCC1)Nc1cc2c(Nc3cccc(Cl)c3F)ncnc2cc1OCCOC(F)F,81.7%
17,Cc1oc2nc[nH]c(=O)c2c1C(=O)/C=C/c1ccc(Cl)cc1,42%
18,CCn1cc(C2NC(=O)c3cc(F)ccc3N2)c2cccc(Cl)c21 (stereo not drawn),34.3%
19,CN(C)C/C=C/C(=O)Nc1cc2c(Nc3ccc(F)c(Cl)c3F)ncnc2cc1OCCOC(F)F,36.6%
20,CC(=O)Nc1ccc2c(c1)/C(=C\C=C/c1ccc([N+](C)(C)C)cc1)c1ccccc1-2,36.6%

row,Compound,growth
1,c1ccc([P+](CCC[P+](c2ccccc2)(c2ccccc2)c2ccccc2)(c2ccccc2)c2ccccc2)cc1,64.4%
2,COc1ccc2c(c1)NC(=O)CN2c1nc(C)nc2ccccc12,34.4%
3,CCCCCC/C=C\CCCCCCCCOc1ccc(CCOP(=O)(O)OCC[N+](C)(C)C)cc1,39.4%
4,O=C(Nc1ccc(I)cc1)c1cc([N+](=O)[O-])ccc1O,35.4%
5,NC(=O)c1c(NC(=O)c2ccc3c(c2)OCO3)sc2c1CCC(=O)C2,14.3%
6,O=C(CNC(=O)c1cccc2ccccc12)Nc1ccccc1Oc1ccccc1,33.8%
7,COC12CC(=O)C(C(C)=O)=C(O)C1(C)c1c(O)c(C)c(O)c(C(C)=O)c1O2 (stereo not drawn),52.8%
8,O=S(=O)(NCCCNc1nccc(-c2c(-c3ccccc3)nc3sccn23)n1)c1ccc(F)cc1,75.1%
9,CCCCOc1nc2c(C)cccc2cc1C1CNC(=O)c2ccccc2N1 (stereo not drawn),47%
10,C=CCN=C1NC(=O)/C(=C/c2cc(C(C)(C)C)c(O)c(C(C)(C)C)c2)S1,83.6%
11,Nc1nc(-c2ccccc2)cs1,105%
12,CC[C@H](C)[C@@H]1NC(=O)[C@H]([C@@H](C)O)NC(=O)C(Cc2ccccc2)NC(=O)[C@@H]2CCCN2C(=O)C(C(C)C)NC(=O)C(Cc2ccccc2)NC(=O)CNC(=O)[C@@H]2CCCN2C1=O (stereo partly drawn),73.6%
13,CCN(CC)CCSc1c2ccc(Cl)cc2nc2ccc(OC)cc12,92%
14,Cc1cc2c(C(C)C)c(O)c(O)c(C=NCCCCC(=O)O)c2c(O)c1-c1c(C)cc2c(C(C)C)c(O)c(O)c(C=NCCCCC(=O)O)c2c1O,30.9%
15,COc1ccc(Cn2cc(COc3cc(/C=C/C(=O)c4cc(OC)c(OC)c(OC)c4)ccc3OC)nn2)cc1,82.6%
16,Cc1ccc(C2=NN(c3ccc(S(=O)(=O)NC(=O)NCc4ccccc4)cc3)C(c3ccc(N(C)C)cc3)C2)c(C)c1 (stereo not drawn),54.8%
17,c1ccc2c(c1)Oc1ccccc1C2C1c2ccccc2Oc2ccccc21,97.1%
18,COc1ccc(S(=O)(=O)Nc2cc(/C=C\c3cc(OC)c(OC)c(OC)c3)cc(OC)c2OC)cc1OC,40%
19,COC1=CC(c2ccc[nH]2)=N/C1=C\c1[nH]c(C)c(CCCn2cc(CCCCCCCCC[C@@H]3Cc4cc(O)ccc4C4CC[C@]5(C)[C@@H](O)CC[C@H]5C43)nn2)c1C (stereo partly drawn),77.7%
